# Measured values taken from PubChem BioAssay AID2314 (National Center for Advancing Translational Sciences (NCATS), 2010).
# Hit rate of the full screen: of about 300,000 compounds, about 37,000 (12%) were called active. The full list was thinned out, with actives kept by preference. Unmarked numbers belong to inactive results. Rule as the data show it: active = max response mostly above about 13% (no sharp cut-off); inactive = mostly below about 14%.
# Test: Cycloheximide Counterscreen for Small Molecule Inhibitors of Shiga Toxin; also: read at 38.3 µM for the half of the compounds with a filed dose; 0% is about no effect
# Conditions: cell reporter, cycloheximide protein synthesis inhibition counterscreen; hits give high values
row,SMILES,max response
1,O=C(CSc1nc2ccccc2[nH]1)N/N=C/C=C\c1ccccc1[N+](=O)[O-],13.8% (active)
2,Cc1cc(Cl)c2oc(C(=O)N(C)C(C)c3ccccn3)c(C)c2c1 (configuration not stated),28.7% (active)
3,COc1ccc(C)cc1NC(=O)NCc1ccccn1,-3.22%
4,COc1ccc(CCN2C(=O)CC(N3CCC(C(N)=O)CC3)C2=O)cc1OC (configuration not stated),3.18%
5,CCOc1ccc(C(C(=O)NCCOC)N(CCOC)C(=O)CCC(=O)Nc2ccccn2)cc1 (configuration not stated),1.47%
6,CCOCCCNC(=O)c1cc2c(=O)n3ccccc3nc2s1,30.4% (active)
7,C=CCNC(=S)/N=c1/ccccn1Cc1ccccc1,1.08%
8,CN(CC1CCCO1)S(=O)(=O)c1ccc(C(=O)Nc2ccc([N+](=O)[O-])cc2)cc1 (configuration not stated),-2.48%
9,COCCNC(=O)c1ccc2c(c1)ncn2-c1ccc(C)c(Cl)c1,-2.44%
10,Nc1nc(Nc2ccccc2)nc(NCCO)c1[N+](=O)[O-],0.849%
11,COc1cc(OC)cc(C(=O)Nc2ccc(-c3nc4ccccc4o3)c(O)c2)c1,24.8% (active)
12,CSc1cccc(NC(=S)N(Cc2ccccc2)Cc2ccccn2)c1,7.83%
13,COc1cccc(NC(=O)Nc2nnc(N3CCCCC3C)s2)c1 (configuration not stated),43.6% (active)
14,CSc1ccc(/C=C/C(=O)NC23CC4CC(CC(C4)C2)C3)cc1,49.9% (active)
15,O=C1Nc2cc(Cl)c(Cl)cc2N(O)N1c1cc(Cl)cc(Cl)c1,-2.32%
16,CC(C)(C)C1CCC(C(=O)Nc2cccnc2)CC1 (configuration not stated),-2.39%
17,C[C@H]1CCC[C@@]2(C)CCCC[C@]12O,12.1%
18,Nc1ccc(C(=O)NCc2ccccc2)cc1,-1.11%
19,CCOc1ccccc1N1CCN(C(=S)Nc2ccc(S(N)(=O)=O)cc2)CC1,-1.52%
20,O=C(Nc1ccc(NC(=O)c2cccs2)cn1)c1ccco1,51.1% (active)
21,COc1ccccc1N1CCN(C(=O)c2c(-c3c(Cl)cccc3Cl)noc2C)CC1,-1.33%
22,Cc1ccc(C)c(NC(=O)C(OC(=O)c2ccc(C)s2)c2ccccc2)c1 (configuration not stated),6.66%
23,Cc1nnc(Sc2nc3c(c(=O)[nH]c(=O)n3C)n2Cc2ccccc2)s1,-5.79%
24,NC(=O)COC(=O)c1ccc2c(c1)C(=O)N(Cc1ccco1)C2=O,-3.87%
25,Cc1ccc(C(=O)/C=C/Nc2ccc(S(=O)(=O)Nc3onc(C)c3C)cc2)cc1,48.2% (active)

row,SMILES,max response
1,CC(=O)N1CC[n+]2c(-c3ccc([N+](=O)[O-])cc3)csc21,6.33%
2,c1ccc2c(c1)C(=NC1CCCCC1)NC2=NC1CCCCC1,-4.35%
3,CCc1ccc(NC(=O)Cn2ncn3c(cc4ccccc43)c2=O)cc1,-4.36%
4,O=C(CC1CCCCC1)NCc1ccco1,-1.2%
5,O=C(CCC1CCN(C(=O)c2cccc(Cl)c2F)CC1)Nc1ccccc1,3.41%
6,CCOc1ccccc1NC(=S)NC(=O)CCc1ccccc1,1.38%
7,COc1ccc(NC(=O)CC2C(=O)NC3CCCCC3N2C(=O)c2ccc(F)cc2)cc1 (configuration not stated),-1.58%
8,O=C(NCc1ccccc1)C1=C[C@H](C2CC2)C[C@H](OCc2ccc(CO)cc2)O1,-2.61%
9,CCC(=O)c1ccc(OCC(O)Cn2nc(C)c(C(C)=O)c2C)cc1 (configuration not stated),-6.71%
10,Cc1ccc(CN2CCCOCCS2(=O)=O)cc1,0.911%
11,CCCCN(CCCC)CC(O)Cn1c2ccccc2c(=O)c2ccccc21 (configuration not stated),1.42%
12,O=C(NC(=O)c1ccccc1N1CCCCC1)Nc1ccc(Br)cc1,-3.48%
13,COc1cc(CCC(=O)Nc2ccncc2Cl)cc(OC)c1OC,-2.42%
14,COc1ccc(Cl)cc1NC(=O)CN(C)C(=O)CNC(=O)C12CC3CC(CC(C3)C1)C2,6.85%
15,CC(=O)Nc1ccc(S(=O)(=O)N2CCN(c3ccc([N+](=O)[O-])c(NCCN4CCOCC4)c3)CC2)cc1,-3.02%
16,Cc1oc2nc(SCC(=O)Nc3ccc(S(N)(=O)=O)cc3)nc(NC(=O)c3ccccc3)c2c1C,-2.02%
17,CCCCC(=O)Nc1ccc2c(c1)OCCO2,36.8% (active)
18,O=C(NC1CCCC1)C(c1ccc(N2CCOCC2)cc1)N(C(=O)c1ccco1)c1ccccc1F (configuration not stated),-1.28%
19,COC(=O)c1ccc(NC(=O)CSc2nncn2-c2cccnc2)cc1,3.92%
20,CC1CCN(c2ccc([N+](=O)[O-])c(SCCO)c2)CC1,1.83%
21,O=S(=O)(c1ccc(F)cc1)n1ccc(-c2cnc(-c3ccccc3)s2)n1,1.13%
22,CCC1S/C(=N/N=C/c2ccco2)NC1=O (configuration not stated),0.781%
23,Cc1ccc(-c2noc(CN3CCN(Cc4ccccc4)CC3)n2)cc1,9.63%
24,C/C(N)=C(/C#N)C(=O)COC(=O)C1=NN(c2ccccc2)C(=O)CC1,-5.97%
25,CCSc1nnc(SCC(=O)NNC(=O)c2ccccc2F)s1,6.26%

row,SMILES,max response
1,COc1ccc2nc(Nc3nc4cc5c(cc4s3)OCCO5)sc2c1,33.1% (active)
2,Cc1ccc(-n2c(Cc3cccs3)nnc2SCC(=O)OC(C)C)cc1,18.3%
3,O=C(N/N=C/c1sc(N2CCCCC2)nc1-c1cccs1)c1cccnc1,20.6% (active)
4,COc1cc(/C=N/NC(=O)c2cccnc2)ccc1OC(=O)c1cccc(Br)c1,-6.4%
5,Cc1cc2c(C)nc(N/N=C/c3ccccc3)nc2o1,38% (active)
6,CC(=O)c1cccc(NC(=S)N2CCN(S(C)(=O)=O)CC2)c1,3.24%
7,COc1ccc(-c2ocnc2C(=O)Nc2ccc3c(c2)CCC3)cc1,-4.1%
8,Cc1noc(C)c1CSCC(=O)N(CCC(C)C)c1c(N)n(Cc2ccccc2)c(=O)[nH]c1=O,-1.36%
9,C/C=C(\C)C(=O)NCCN1C2=NC[C@H](Cc3ccc(O)cc3)N2C[C@@H]1Cc1ccc(OC)cc1,0.212%
10,COC(=O)c1cc(NC(=O)c2nn(C)c(=O)c3ccccc23)cc(C(=O)OC)c1,-2.61%
11,CCCCSc1nnc2c(n1)OC=Nc1ccccc1-2,12.2%
12,O=C(CSc1nnc(-c2ccc(NS(=O)(=O)c3ccccc3)cc2)o1)NCC1CCCO1 (configuration not stated),-1.17%
13,CS(=O)(=O)N1CCc2cc(C(=O)Nc3ccccc3Br)ccc21,30.9% (active)
14,COC(=O)c1cc(NC(=O)C2C3C=CC(C3)C2C(=O)O)cc(C(=O)OC)c1 (configuration not stated),-3.42%
15,COc1cc(C(=O)N2CCN(C/C=C/c3ccccc3)CC2)cc(OC)c1C,-2.42%
16,CN(C)c1nc(N)nc(CSc2ccccn2)n1,21.5% (active)
17,O=C(CCN1C(=O)[C@@H]2Cc3ccccc3CN2C1=O)NCc1ccccc1,-3.78%
18,O=C(NCc1ccccc1)C(c1ccco1)N(C(=O)c1csnn1)c1ccccc1F (configuration not stated),-6.55%
19,O=C(CC1CCCCC1)NCc1ccccc1,17.3% (active)
20,Cc1nc(NC(=O)C2CCCCC2)sc1C,40.1% (active)
21,CCc1ccc2c(c1)C(c1ccc([N+](=O)[O-])cc1)=NNC(c1ccccc1)=N2,33.3% (active)
22,Cc1ccc(O)c(CCc2ccccc2)n1,17.6% (active)
23,Cc1cccc(C(=O)Nc2ccc(C(=O)N/N=C/c3cccc(C)n3)cc2)c1,5.54%
24,O=C(O)c1ccccc1C(=O)Nc1nc(-c2ccccc2)cs1,-3.4%
25,CC(Sc1nnc(CNC(=O)c2ccccc2F)n1C)C(=O)Nc1nccs1 (configuration not stated),-1.64%

row,SMILES,max response
1,CCN1C(=S)N[C@@H](c2cccc(C(F)(F)F)c2)C(C(=O)OC)=C1C,-8.93%
2,COc1ccc(NC(=O)Cn2ncn3c(cc4ccccc43)c2=O)c(OC)c1OC,12.5%
3,CC(=O)c1nn(-c2cccc(C(F)(F)F)c2)c(=O)[nH]c1=O,-1.16%
4,CN1CCN(c2ccc(NC(=O)c3ccc4c(c3)[nH]c(=O)n4Cc3ccc(F)cc3)cc2)CC1,-2.44%
5,COc1cccc(CNC(=O)c2cccnc2Sc2ccc(Cl)cc2)c1,0.861%
6,Cc1ccc(C(=O)NC23CC4CC(CC(C4)C2)C3)c(Cl)c1,11.3%
7,CC1=C(C(N)=O)C(c2ccc(Br)cc2)n2ncnc2N1 (configuration not stated),-0.44%
8,O=C(CC1N=C2c3ccccc3N=C(SCc3ccccc3Cl)N2C1=O)NCc1ccco1 (configuration not stated),18% (active)
9,CCCCCCCN=C(C)c1ccccc1O,-3.52%
10,CCOC(=O)C1(Cc2ccccc2C(F)(F)F)CCN(C(=O)c2cc(C)n(C)n2)CC1,31.4% (active)
11,O=C(c1ccncc1)N1CCN(c2ccc3ccccc3n2)CC1,8.94%
12,Fc1cccc2ncnc(OCc3ccccc3)c12,6.13%
13,Cn1nc(-c2ccccc2)c2cc([N+](=O)[O-])ccc21,1.38%
14,CCOCCCn1c(SCC(=O)Nc2cc(OC)ccc2OC)nc2ccccc2c1=O,-2.84%
15,O=C1c2ccccc2NC(c2ccc(-c3cccc(Cl)c3)o2)N1O (configuration not stated),38.7% (active)
16,COCCCNC(=S)NCCNc1nc2cc(C)c(C)cc2cc1C#N,26%
17,CN(C)S(=O)(=O)c1ccc(C(=O)NCCN=C2NS(=O)(=O)c3ccccc32)cc1,-3.08%
18,O=C(Cc1c[nH]c2ccccc12)N/N=C/c1cccc(F)c1,11.5%
19,Cc1ccccc1CSc1nnc(-c2cccnc2)n1N,16.2%
20,Cc1[nH]c2ccccc2c1C(=O)COC(=O)C(C)C,17.9% (active)
21,Cc1nc2ccccc2n1CC(O)c1ccccc1 (configuration not stated),-1.62%
22,Cc1c(C(=O)Nc2cccc(-c3nnc4n3CCCCC4)c2)oc2ccccc12,13%
